Screening data as filed in PubChem.
An excerpt weighted towards active compounds, which were near 7.9% of everything screened.
Lassa entry inh: blocks Lassa virus binding to or entry into cells | AID 540256 | Lassa virus pseudotype entry inhibition, cell reporter | Potency, µM (titrated, usually from 37.9 µM), inactives show at the highest dose activity change, negative = inhibition, usual class: inhibitors | 300,000 tested, 1.2% active; calls by dose curve; tested in HEK293 cells; also: potency is read from the fitted curve at half-maximal effect; nearly all actives have a fitted effect of over 50% in size
HCMV inh: blocks human cytomegalovirus replication; HFF cells, HCMV-luciferase reporter, 72 h; stronger effect = lower value; activity change, negative = inhibition, % at 57.5 µM; 410,000 tested, 4.5% active; AID 1259415; in the data active = activity change below about -60%; inconclusive = no clear call, values can overlap the other calls; inactive = above about -39%
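Cell-based, HFFs, 1000 cells/well, 16 h 37C; cpds in DMSO + HCMV-luc, MOI 1 PFU/cell; 72 h 37C; OneGlo luminescence after 5 min RT; norm. to buffer vs Salinomycin 10uM.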
Marburg entry inh: inhibitors of Marburg virus binding or cell entry; 300,000 tested, 1.8% active; Potency, µM (titrated, usually from 37.8 µM), for the others: top-dose activity change, negative = inhibition, actives largely listed as inhibitors; Marburg virus pseudotyped entry inhibition, cell reporter; AID 540276; calls by dose curve; tested in HEK293 cells; also: potency is read from the fitted curve at half-maximal effect
HCV inhibitor: inhibitors of hepatitis C virus infection; Huh7.5.1 HCVcc-Cre infection, luciferase reporter, 44 h; Potency, µM (highest dose often 41.8 µM), for the others: at the top dose activity change, negative = inhibition, actives largely listed as inhibitors; 340,000 tested, 3.4% active; AID 651820; active = well fitted inhibition curve with a large enough effect; inconclusive = small, poorly fitted or top-dose-only effect, or another doubt; inactive = no such curve, though single readings can be large or run the other way; also: potency is read from the fitted curve at half-maximal effect
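Infectious HCV cell culture screen: compound-treated cells (1,000/well, pre-plated 4 h) are infected with HCVcc-Cre at roughly 0.5 moi and grown 44 h. Infection is quantified by luciferase signal after 15 min substrate incubation at room temperature.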
FMDV antiviral: blocks foot and mouth disease virus. FMDV antiviral cell-based qHTS. Potency, µM (doses to about 57.9 µM), inactives show at the top dose activity change, negative = inhibition, hits mostly inhibitors. 410,000 tested, 1.2% active; calls by dose curve; tested in HEK293T cells; also: read-out not given here; potency is read from the fitted curve at half-maximal effect; nearly all actives have a fitted effect of over 45% in size
* = called active by the depositor; ? = inconclusive; . = no result shown; ! = not active in a repeat; [ ] = dose if it differs, or a comment. % is scaled to controls: 0 for no effect and ±100 for the full control effect.

SMILES	Lassa entry inh	HCMV inh	Marburg entry inh	HCV inhibitor	FMDV antiviral
CN(C)[C@@H]1C(=O)C(C(N)=O)=C(O)[C@@]2(O)C(=O)C3=C(O)c4c(O)ccc(Cl)c4[C@@](C)(O)[C@H]3C[C@@H]12	.	37	.	0.89µM*	?
C=CCOC(=O)N[C@H](c1ccc2ccccc2c1)[C@H](C)C=CCC(=O)OC	?	.	-4%[14.2 µM]	.	.
Cc1cccc(NC(c2nnc(-c3ccccc3)o2)c2ccc(F)cc2Cl)c1C (stereo not drawn)	-25%[46.1 µM]	5	.	.	-11%
CC(Sc1nc(N(C)C)nc(N2CCOCC2)n1)C(=O)Nc1ccccc1 (stereo not drawn)	-18%	-4	-29%	?	-26%
COC(=O)c1c(-c2ccc(OC)cc2)sc2cc3c(cc12)OCO3	.	90	.	11µM*	55%
CCOC(=O)[C@]12Cc3c(cc(OC)c(OC)c3OC)[C@H]1N(Cc1ccccc1)C(=O)c1cc(OC)ccc12	.	-107*	.	.	18µM*
Cc1cccc(C)c1-n1nnnc1C(=O)c1cccnc1	.	22	.	.	.
CCN(C(=O)CC(C)C)c1nnc(Cn2nnc3ccccc32)s1	?	-36	-48%[46.1 µM]	13µM*	?
COc1ccc(/C=C\C(=O)CC(O)(c2ccccc2)C(F)(F)F)cc1 (stereo not drawn)	?	63	-19%	-6%	20µM*
CCc1cccc(NC(=O)CSc2nc3ccccc3nc2N2CCCCC2)c1	?	-80*	?	.	-12%
Cn1c(=O)n(C)c2cc(N3CCOCC3)c(NC(=O)c3ccc(Cl)cc3)cc21	10%[46.1 µM]	-4	?	.	-12%
Cc1ccc(C)c(S(=O)(=O)c2nnn3c2nc(NCc2ccc4c(c2)OCO4)c2sccc23)c1	?	-79*	.	.	-8%
CC(C)(CO)NCc1c(OCc2ccc(Cl)cc2)ccc2ccccc12	2.5µM*	-16	?	-23%	-10%
COc1cc(=O)n2c(c1C(=O)NCc1ccc3c(c1)OCO3)CCN(C(=O)c1ccccc1F)CC2	.	.	.	.	-7%
COc1ccc(NC(=O)Cn2cc(S(=O)(=O)N3CCN(c4ccccc4F)CC3)c3ccccc3c2=O)cc1Cl	22%[46.1 µM]	23	?	.	1%
COc1cc(NC(=O)c2cccc(Cl)c2)c(OC)cc1NC(=O)CN1CCOCC1	?	-72*	?	?	-4%
CCCCC1(Cc2ccc(OC)c([N+](=O)[O-])c2)C(=O)N(c2ccccc2)N(c2ccccc2)C1=O	?	?	14µM*	?	?
CC(=O)c1c(C)[nH]c(C(=O)OCCCCN2C(=O)c3ccccc3C2=O)c1C	?	.	8.2µM*	10µM*	13µM*
CN(CCCC(=O)Nc1ccc(OC(F)F)cc1)S(=O)(=O)c1ccc(F)cc1	.	-31	-8%[46.1 µM]	11µM*	?
Cc1cc(C)n(-c2ccc(C(=O)Nc3cccc(S(=O)(=O)N4CCCC4)c3)cc2)n1	?	-72*	?	?	-23%
O=[N+]([O-])c1ccc(N/N=C/c2cccc(O)c2O)c(S(=O)(=O)N2CCOCC2)c1	.	0	.	2.8µM*	?
COc1ccc(Oc2ncnc3c2oc2ccccc23)cc1	-6%[46.1 µM]	66	.	.	18%
Cc1ccc(-c2csc3nc(C)n(N)c(=O)c23)cc1	.	-86*	.	7%	6%
COc1cc(C(=O)NC2CCN(C)CC2)ccc1Nc1ncc2c(n1)N(Cc1ccccc1)CCC(=O)N2C	.	-76*	.	29%[8.37 µM]	30%
CC1(C)C(=O)CC[C@]2(C)C3C(=O)C=C4[C@H]5C[C@@](C)(C(=O)O)CC[C@]5(C)CC[C@]4(C)[C@]3(C)CC[C@@H]12 (stereo partly drawn)	.	13	.	18%	-16%
SMILES	Lassa entry inh	HCMV inh	Marburg entry inh	HCV inhibitor	FMDV antiviral
Cc1ccc(C(CNS(=O)(=O)c2ccc(Br)cc2)N2CCN(C)CC2)cc1 (stereo not drawn)	-24%	-30	?	8.9µM*	-12%
O=C(Nc1ccc(Br)cc1)C1CCN(S(=O)(=O)c2cccc3nsnc23)CC1	?	0	8%[46.1 µM]	.	-6%
COc1ccc(N(C)S(=O)(=O)c2ccc(Cl)c(C(=O)NCCc3ccc(Cl)cc3)c2)cc1	?	-27	?	10µM*	-14%
COc1ccc(N2CCN(C(=O)Cn3nc(Cc4cccnc4)c4ccccc4c3=O)CC2)cc1	10%[46.1 µM]	?	-7%[46.1 µM]	.	-24%
COc1cccc(C(=O)n2nc(-c3ccco3)nc2NCc2cccs2)c1	-1%[46.1 µM]	23	4%[46.1 µM]	.	30%
COc1cc(NC(=O)[C@@H](NC(=O)c2ccco2)C(C)C)c(OC)cc1NC(=O)c1ccccc1	-7%	-37	?	7.9µM*	-6%
CC(Oc1cccc(Cl)c1)C(=O)Nc1cc(S(=O)(=O)N2CCOCC2)ccc1N1CCCCC1 (stereo not drawn)	?	-36	?	22µM*	?
C[C@@H]1CN([C@H](C)CO)C(=O)c2c(c3ccccc3n2C)-c2ccccc2CO[C@H]1CN(C)Cc1ccc(C(F)(F)F)cc1	.	-106*	.	.	?
Cc1ccc(Cl)cc1N1CCN(C(=O)c2cc3c(=O)[nH]c4ccccc4c3n2C)CC1	?	-95*	5.6µM*!	8.9µM*!	7.9µM*
Cc1cccnc1Nc1nc(-c2ccc(F)cc2)cs1	?	-10	-28%	?	-18%
COc1ccc(-n2c(SCC(=O)NCc3ccccc3)nc3c([nH]c4ccccc43)c2=O)cc1	-7%[46.1 µM]	2	.	.	?
Cc1ccc2ncc(C(=O)Nc3ccc(F)cc3F)c(=O)n2c1	.	7	2%[46.1 µM]	.	21%
